Laboratory results taken from PubChem BioAssay AID624489 (Broad Institute, 2012).
Potency and affinity values are given separately. The source made the active and inactive calls.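 How the source made its calls: active means compounds with a falling luminescence curve whose half-maximal concentration is at most twice the top valid dose; inconclusive means flat fit between -70 and -30 percent, or poor fit; inactive means the rest.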

Assay: A375 melanoma cell cytotoxicity, dose response, counter-screen for MITF inhibitor project, CellTiter-Glo luminescence, dry powder, set 2 (AID 624489)
Conditions: A375 melanoma viability, CellTiter-Glo ATP luminescence, 24 h; series mostly up to 35 µM

| Compound | outcome |
| --- | --- |
| C=CCNC1=C(NCC=C)C(=O)c2ccccc2C1=O | inactive |
| O=C1C(NS(=O)(=O)c2ccc(Br)cc2)=C(N2CCN(c3ccccc3)CC2)C(=O)c2ccccc21 | inactive |
| C=CCNC1=C(NS(=O)(=O)c2cccs2)C(=O)c2ccccc2C1=O | inactive |
| COc1ccc(C2=C(NC(=O)c3ccc(OC)cc3-c3cccc(OC)c3)C(=O)c3ccccc3C2=O)cc1 | inactive |
| C=CCNC1=C(NC(=O)c2ccccc2)C(=O)c2ccccc2C1=O | inactive |
